High-throughput results (PubChem)
TRHR enhancer = allosterically enhances the human TRH receptor | P34981 | TRHR cells, fluo-8 calcium fluorescence, EC20 TRH enhancement | enhancement, % at 2 µM | actives 0.66% (n = 360,000); in the data active means enhancement above about 30%; further: 0% is about no effect
Target sequence (P34981 whole entry, looked up): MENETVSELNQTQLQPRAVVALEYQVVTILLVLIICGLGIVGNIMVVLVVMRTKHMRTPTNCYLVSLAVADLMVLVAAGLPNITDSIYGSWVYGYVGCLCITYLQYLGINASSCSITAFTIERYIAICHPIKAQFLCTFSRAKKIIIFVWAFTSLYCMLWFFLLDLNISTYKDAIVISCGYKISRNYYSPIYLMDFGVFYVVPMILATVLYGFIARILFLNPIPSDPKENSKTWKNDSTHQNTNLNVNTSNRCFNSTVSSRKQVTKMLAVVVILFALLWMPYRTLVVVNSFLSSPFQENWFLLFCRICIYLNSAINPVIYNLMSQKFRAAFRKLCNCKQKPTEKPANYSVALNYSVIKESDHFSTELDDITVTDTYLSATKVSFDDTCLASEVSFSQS
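Enhancer read-out: after compound pinning and an initial kinetic agonist-mode read, an EC20 of TRH (10 nM final) was injected and fluo-8 calcium signal (Ex 480/Em 530) followed at 1 s/cycle for 100 cycles in TRHR-expressing cells.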
TRHR ag = TRH receptor (human) agonism; AID 493084; P34981; TRHR cells, calcium flux fluo-8, FDSS agonist mode; actives 0.18% (n = 360,000); activation, % at 2 µM; further: 0% is about no effect
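Agonist-mode FDSS calcium read (Ex 480/Em 530, 1 s cycles) in 1536-well TRHR cells with fluo-8 dye, after 10-cycle baseline and 23 nL compound addition; TRH at EC20 (10 nM final) added afterwards for the enhancer phase.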
D1 ag = human D1 receptor agonism; AID 504660; HEK293 T-REx D1 cells, calcium flux, agonist mode; activation, % at 2 µM; actives 1% (n = 360,000); P21728; further: 0% is about no effect
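Inducible HEK293 T-REx D1 cells, force-coupled to calcium signalling, were plated at 4000 cells/well with tetracycline and held overnight at 30 C. After no-wash calcium dye loading, compound-evoked calcium rise over 180 s flagged agonists.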
D1 antag = blocks dopamine activation of the human D1 receptor. AID 504652. actives 3.2% (n = 360,000). activity change, negative = inhibition, % at 10 µM. HEK293 TREx D1 cells, calcium flux, dopamine EC80; stronger effect = lower value; in the data active means activity change below about -30%; further: on the % scale 0 is the no-effect control and ±100 the full control effect
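After overnight tetracycline induction at 30 C, force-coupled D1 HEK293 cells took up a no-wash calcium dye at room temperature. Compounds were added and monitored 180 s, and the response to EC80 dopamine was then recorded.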
D1 PAM = human D1 dopamine receptor positive modulation; P21728; HEK293 TREx D1 cells, calcium flux, dopamine EC20 potentiation; potentiation, % at 10 µM; actives 0.036% (n = 360,000); in the data active means potentiation above about 30%; further: 0% is about no effect
An asterisk follows results filed as active; . = no result given. Hits are enriched below; roughly 4.6% of the tested compounds scored in any of these assays. Unless noted, no stated cut-off is given here; in the data, active means activation above about 30%; inactive means the rest.

SMILES	TRHR enhancer	TRHR ag	D1 ag	D1 antag	D1 PAM
CC(C)c1ccc(OCCCCN2CCCCC2)cc1	3	2	12	6	5
CC(C)c1ccc(CNCc2ccccc2)cc1	-2	1	50*	-7	-3
CCc1ccccc1NC(=O)c1nnn(Cc2ccc(Cl)cc2)c1N	13	8	56*	-2	-1
O=[S+]([O-])(c1ccc2ncsc2c1)N1CCN([S+](=O)([O-])c2c(F)cccc2F)CC1	-1	1	-1	-28	2
COc1ccc(-c2nc3cc(C)ccn3c2NCc2ccc3c(c2)OCO3)cc1	-3	0	3	-31*	0
CCCc1cc(=O)[nH]c(NCc2ccc(Cl)cc2)n1	3	-1	1	2	-3
O=C(c1ccccc1)c1ccc(OCC(O)CNCc2ccc(Cl)cc2)cc1 (stereo not drawn)	13	-1	75*	-2	5
CSC1=NC(C(Cl)(Cl)Cl)N=C(c2ccc(C)cc2)N1 (stereo not drawn)	1	0	0	-85*	-5
COCCNc1ncnc2c1[nH]c1ccccc12	-4	0	9	-37*	-15
CN1CCN(CCCNC(=O)c2ccc(/C=C3\Sc4ccccc4N(Cc4ccccc4F)C3=O)cc2)CC1	0	0	19	-30*	-9
COc1ccc(/C=N/Nc2ncnc3c2[nH]c2ccccc23)c(OC)c1OC	-4	0	5	-5	-2
CCOC(=O)c1c(NC(=O)COc2cccc(C)c2C)sc2c1CCCCC2	9	-2	1	-44*	4
C[N+](C)(C)CCOc1ccc([N+](=O)[O-])cc1	-1	0	3	-31*	0
C=CCNC(=O)c1onc(CSc2ccccn2)c1C(=O)NCC=C	2	0	2	-60*	0
Cc1ccc(S(=O)(=O)NCCN2CCN(S(=O)(=O)c3ccccc3Cl)CC2)cc1	-6	0	7	-53*	-7
Cc1ccc(-c2nnn(CC(=O)N(Cc3cccs3)C(C(=O)NCC3CCCO3)c3ccco3)n2)o1 (stereo not drawn)	-2	-1	14	-48*	-9
N=C1C(c2nc3ccccc3[nH]2)=C(O)CN1C1CCCCC1	3	-1	1	-10	-4
COc1cccc(COC(=O)C2CCN(S(=O)(=O)c3ccc(C)cc3)CC2)c1OC	-8	0	10	-38*	1
CC(=O)Nc1cccc(NC(=O)CSc2cn(CC(=O)N3CCCCCC3)c3ccccc23)c1	-11	-1	1	4	-1
Cc1ccccc1-c1cc(C(=O)N2CCCC2)c2ccccc2n1	31*	0	4	-9	4
C=CCn1c(SCC(=O)NC2CC2)nnc1-c1ccccn1	-3	0	4	8	-4
COc1ccc(CNC(=O)C2CCN(S(=O)(=O)c3c(C)noc3/C=C/c3ccccc3F)CC2)cc1	-5	1	0	6	1
CCCCOc1ccc(C(=O)N2CCCC2)cc1	1	-1	0	15	-3
CCCNC(=O)c1ccc2c(c1)CCN2S(C)(=O)=O	-2	1	1	.	-4
Cc1ccc(-n2c(SCc3ccccc3)nc3c([nH]c4ccccc43)c2=O)cc1	0	0	-1	-33*	-1
SMILES	TRHR enhancer	TRHR ag	D1 ag	D1 antag	D1 PAM
CCCCN1C(=O)/C(=C/C=C2\SCCN2C)SC1=S	-1	20	94*	-39*	-1
O=C(NCCn1ccc2ccccc21)c1ccc(Cl)cc1	0	0	0	-34*	-4
CCOc1cc(/C=C2\N=C(SC(C)C(N)=O)N(c3ccc(OC(F)F)cc3)C2=O)ccc1O (stereo not drawn)	19	32*	47*	14	-6
Cc1ccc(-c2nc(SCC(=O)Nc3cc(S(=O)(=O)N4CCCCC4)ccc3Cl)n[nH]2)cc1	-12	0	4	-35*	-4
COc1ccc(/C(N)=N/OC(=O)C2CCC(=O)N2S(=O)(=O)c2ccc(C)cc2)cc1 (stereo not drawn)	1	0	5	-32*	-8
N#Cc1c(-c2ccccc2)cc(C2CC2)nc1SCC(=O)c1cccs1	-12	8	32*	-2	1
O=C(CN1CCCC1)Nc1nc(-c2ccc3c(c2)CCN3C(=O)c2ccccc2F)cs1	-4	0	8	-87*	-8
Cc1ccc2nc3c(cc2c1)c(NC(=O)C1CCCO1)nn3CC(C)C (stereo not drawn)	6	0	1	.	-2
Cc1ccc(NC(=O)CSc2nc3nc(C)cc(C)c3c(=O)[nH]2)cc1	7	0	2	-12	-8
O=C(CCCn1c(=O)[nH]c2cc(Cl)ccc2c1=O)NCCCN1CCN(c2ccc(F)cc2)CC1	16	0	-1	-66*	-12
Cc1cc2oc(C(=O)Nc3ccc(S(N)(=O)=O)cc3)cc(=O)c2cc1C	20	0	0	-58*	-2
O=C(Cn1c(=O)n(Cc2ccco2)c(=O)c2cccnc21)Nc1ccccc1F	0	0	0	-9	4
COc1ccc(CCNC(=O)Cn2cc(S(=O)(=O)Cc3ccc(F)cc3)c3ccccc32)cc1OC	-11	0	6	-22	-3
CCCN(C(=O)COc1cc(=O)n(CC)c2ccccc12)c1ccc(C(C)C)cc1	-7	3	1	1	-1
CCCOc1ccc(C(=O)CCC(=O)OCC(=O)Nc2ccc(Oc3ccccc3)cc2)cc1	5	2	12	-16	0
O=C1CC(N2CCN(c3ccc(Cl)c(Cl)c3)CC2)C(=O)N1 (stereo not drawn)	16	0	32*	-21	-16
Cn1c(=O)n(C)c2cc(NS(=O)(=O)c3ccc4c(c3)CCCC4)ccc21	1	0	7	-34*	-4
COc1ccc(OC)c(-n2c(-c3ccc(S(C)(=O)=O)cc3)cc(C=O)c2C)c1	11	0	14	5	-1
Cc1ccccc1-c1nc(CN2CCC(C(=O)NCc3cccnc3)CC2)c(C)o1	4	-1	-4	-4	-4
COc1cc(OC)c(CNC2CCCCCC2)cc1Br	27	0	62*	-11	-12
